Among the data in PubChem BioAssay (Tox21) are Potency values, retold here.

Each structure is given as a SMILES string. Results filed as inconclusive are left out. Entries that show only a call come without a potency. Calls of active or inactive are those of the source. The call rests on the fitted dose curve.

This assay in a line: qHTS assay to identify small molecule agonists of the endoplasmic reticulum stress response signaling pathway - cell viability counter screen (AID 1159517). Further: nearly all actives have a fitted effect of over 50% in size. The following applies: ESRE-bla HeLa viability, CellTiter-Glo luminescence, 5 h; series mostly up to 61 µM. From the text: U.S. Tox21 Program National Center for Advancing Translational Sciences [NCATS] NIH Chemical Genomics Center [NCGC] U.S. Environmental Protection Agency [EPA] National Institutes of Environmental Health Sciences [NIEHS] National Toxicology Program [NTP] U.S. Food and Drug Administration [FDA] Tox21 Assay Overview: Endoplasmic Reticulum (ER) plays an important role in cellular signaling, protein folding/maturation, stress response, lipid biosynthesis, calcium storage and release etc. Under stress conditions, proteins in ER misfold or unfold, and leading to the expression of ER stress responsive genes. ER stress has been associated with a variety of pathophysiological conditions such as cancer, inflammation, neurodegenerative diseases, diabetes, ischemic heart disease etc. To identify the compounds that induce ER stress response, an ER stress reporter cell line, CellSensor ESRE-bla HeLa (Life Technologies, Carlsbad, CA) containing a beta-lactamase reporter gene under control of the Endoplasmic reticulum Stress Response Element (ESRE) was used to screen Tox21 10K compound library. The cytotoxicity of the Tox21 compound library against the ESRE-bla HeLa cell line was tested in parallel by measuring cell viability using the CellTiter-Glo assay in the same wells.
Tox21 Assay Protocol Summary: ESRE-bla HeLa cells were dispensed at 1,500 cells/6 uL of assay medium per well into black wall/clear-bottom 1536-well plates using a Multidrop Combi (ThermoFisher Scientific, Waltham, MA) dispenser. After the assay plates were incubated at 37 C and 5% CO2 for an overnight, 23 nL of compounds dissolved in DMSO, positive controls or DMSO only was transferred to the assay plate by a Pintool station (Kalypsys, San Diego, CA). The assay plates were incubated at 37 C and 5% CO2 for 5 hr. One uL of LiveBLAzer B/G FRET substrate (Life Technologies) was added using a FRD (Flying Reagent Dispenser, Aurora Discovery, San Diego, CA) and the plates were incubated at room temperature for 2 hr. Fluorescence intensity (405 nm excitation, 460 nm and 530 nm emissions) was measured using an Envision plate reader (PerkinElmer, Shelton, CT). For cytotoxicity, 4 ul/well of CellTiter-Glo reagent was added into the assay plates using an FRD. After 30 min incubation at room temperature, the luminescence intensity was measured using a ViewLux plate reader (PerkinElmer).
(In qHTS, concentration-response curves come from the screen itself.)
For `BrCc1ccc(Br)cc1`, the Potency entry was “inactive”.

Regarding `C#CCOC(=O)/C=C(C)/C=C/CC(C)CCCC(C)C` (stereo not given), the Potency entry is “inactive”.

Regarding `N#CC(Br)(Br)C(N)=O`, the Potency result is “inactive”.

For `CCCCCCCCSC(=O)Oc1cc(Cl)nnc1-c1ccccc1`, the Potency result is “inactive”.

As for `CCCCCCC(=O)CCCCCC/C=C/C[C@@H](O)[C@H](O)[C@@](N)(CO)C(=O)O`, the Potency result is “inactive”.

For the molecule `CCCCCCCCBr`, the Potency entry was “inactive”.

For the molecule `C(COCC1CO1)OCC1CO1` (stereo not given), the Potency entry was “inactive”.

As to `CCN(CC)C1CCCCC1`, the Potency entry is “inactive”.

For `O=CCCl`, the Potency result is “inactive”.

With `NCCOS(=O)(=O)O`, the Potency result was “inactive”.

`O=[N+]([O-])CCO`: the Potency entry is “inactive”.

Regarding `COC(=O)c1ccc(CBr)cc1`, the Potency result was “inactive”.

With `CC(=O)CN(CC(C)=O)N=O`, the Potency result is “inactive”.

`ClCOCCl`: the Potency result is “inactive”.

Consider `CCN[C@@H](C)Cc1ccccc1`, for which the Potency result was “inactive”.

With `CC(C)(N)Cc1ccc(Cl)cc1`, the Potency result is “inactive”.

As to `O=C(NC(=O)c1c(F)cccc1F)Nc1cc(Cl)c(F)c(Cl)c1F`, the Potency result is “inactive”.

As for `C[N+]1(C)CCCCC1`, the Potency entry is “inactive”.

With `C=C1C[C@@H]2[C@H](CC[C@]3(C)C(=O)CC[C@@H]23)[C@@]2(C)C=CC(=O)C=C12`, the Potency entry was “inactive”.

As to `CCN[C@H](C)Cc1cccc(C(F)(F)F)c1`, the Potency result is “inactive”.

As to `ClCCN1CCCC1`, the Potency result was “inactive”.

In the case of `NC1(c2ccccc2)CCCCC1`, the Potency result is “inactive”.

As for `CN(C)CCc1c[nH]c2cccc(OP(=O)(O)O)c12`, the Potency result was “inactive”.

On to `COc1cccc([C@@]2(O)CCCC[C@@H]2CN(C)C)c1`, for which the Potency entry is “inactive”.

As to `CC(C)(C1CCC(O)CC1)C1CCC(O)CC1` (stereo not given), the Potency entry is “inactive”.

Regarding `O=C(Cl)OCc1ccccc1`, the Potency result was “inactive”.

As to `S=C=S`, the Potency entry is “inactive”.

Regarding `C[C@H](N)C(=O)c1ccccc1`, the Potency entry was “inactive”.

Take `NC(=O)CS(=O)C(c1ccccc1)c1ccccc1` (stereo not given): the Potency entry is “inactive”.

Take `CN=CNc1ccc(C)cc1C`: the Potency result was “inactive”.

As to `CON(C)C(=O)Nc1ccc(Br)cc1`, the Potency entry was “inactive”.

For `CCN1CCCC1CNC(=O)C(O)(c1ccccc1)c1ccccc1` (stereo not given), the Potency entry was “inactive”.

On to `CCC(=O)OC1(c2ccccc2)CCN(C)CC1`, for which the Potency result was “inactive”.

For the molecule `CC(C)c1ccc(O)cc1`, the Potency result was “inactive”.

As to `CN(C)CCN(C)C`, the Potency result is “inactive”.

Take `CCCOc1nn(C(=O)NS(=O)(=O)c2ccccc2C(=O)OC)c(=O)n1C`: the Potency result is “inactive”.

`COc1cccc(C=O)c1`: the Potency entry was “inactive”.

With `O=C/C=C/c1ccco1`, the Potency result was “inactive”.

With `CC(=O)OCC1=C(C(=O)O)N2C(=O)[C@@H](N)[C@H]2SC1`, the Potency result was “inactive”.

For the molecule `CCCCCCCC(=O)Cl`, the Potency entry is “inactive”.
